Source: PubChem (National Center for Advancing Translational Sciences (NCATS))
This is a sample that favours compounds with a hit; in the whole collection about 10% have one here.
CtBP-E1A inh: CtBP/E1A binding inhibition; 340,000 compounds, 0.49% hits; AlphaScreen GST-E1A/His-CtBP binding, 1536-well; active compounds read low; activity change, % (no concentration beside the values); in the data active = activity change below about -65%; inconclusive = mostly about -30% to -63%; also: % is scaled to controls: 0 for no effect and ±100 for the full control effect
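Homogeneous bead-based format: GST-tagged E1A captured on glutathione donor beads, His-tagged CtBP on nickel acceptor beads; compounds precede bead addition by 2 h at 37 °C.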
HP1b binding inh: HP1-beta chromodomain-methylated histone interaction inhibition. P83916. AlphaScreen HP1-beta / biotin-H3K9me3 peptide binding. Potency, µM (series often up to 114 µM), for inactives: at the highest dose activity change, negative = inhibition, most hits filed as inhibitors. 390,000 compounds, 0.56% hits; also: potency is read from the fitted curve at half-maximal effect; nearly all actives have a fitted effect of over 70% in size
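AlphaScreen: HP1-beta (50 nM) preformed 30 min with biotin-H3(1-18)K9me3 peptide (50 nM) in PBS pH 7.4, 0.01% Tween-20. Compound added for 30 min at RT, then streptavidin donor/nickel chelate acceptor beads (10 ug/mL) for 30 min.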
G9a inh: G9a (human) methyltransferase inhibition. G9a H3K9 monomethylation, AlphaScreen, 2 h. Potency, µM (titrated, usually from 102 µM), without a hit: at the highest dose activity, negative = inhibition, usual class: inhibitors. 350,000 compounds, 8.8% hits; also: potency is read from the fitted curve at half-maximal effect; % is scaled to controls: 0 for no effect and ±100 for the full control effect; nearly all actives have a fitted effect of over 75% in size
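Enzyme 20 nM + cpd, 15 min RT; add b-H3K9 pep 500 nM / SAM 20 uM; 2 h RT; anti-H3K9me1 Ab 0.5 ug/mL + SA donor / anti-rabbit acceptor beads 20 ug/mL each, 10 min; AlphaScreen read.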
BAZ2B inh: blocks human BAZ2B | Q9UIF8 | AlphaScreen BAZ2B-H3K14Ac peptide displacement | Potency, µM (doses to about 114 µM), inactives show top-dose activity change, negative = inhibition, hits mostly inhibitors | 360,000 compounds, 4.4% hits | AID 504333; also: potency is read from the fitted curve at half-maximal effect; % is scaled to controls: 0 for no effect and ±100 for the full control effect; nearly all actives have a fitted effect of over 60% in size
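In this displacement format the biotinylated H3(5-23) peptide acetylated at Lys14 serves as ligand at 50 nM, with BAZ2B at 50 nM in PBS pH 7.4 containing 0.01% Tween-20. Donor and acceptor beads are 10 ug/mL final.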
JMJD2A Tudor: inhibitors of human JMJD2A Tudor domain; O75164; Potency, µM (highest dose often 114 µM), inactives show top-dose activity change, negative = inhibition, usual class: inhibitors; AlphaScreen JMJD2A-Tudor / H3K4me3 peptide binding; 390,000 compounds, 4.4% hits; also: potency is read from the fitted curve at half-maximal effect; % is scaled to controls: 0 for no effect and ±100 for the full control effect; nearly all actives have a fitted effect of over 50% in size
Six1-Eya2 inh: inhibitors of human Six1/Eya2 interaction | Q15475+O00167 | AlphaScreen GST-Six1/His-Eya2 binding, biochemical; active compounds read low | activity change, % (test concentration not listed) | 360,000 compounds, 0.56% hits | AID 651725; in the data active = activity change below about -65%; inconclusive = mostly about -30% to -63%; also: % is scaled to controls: 0 for no effect and ±100 for the full control effect
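AlphaScreen with GST-Six1 and His-Eya2 (5X mix: 250 nM and 500 nM), glutathione donor and nickel acceptor beads; buffer 50 mM Tris pH 8.0, 300 mM NaCl, 1 mM TCEP; 1 h at 37 C in the dark.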
* hit, by the source's call; ! = not active in a repeat; [ ] = another dose, or the depositor's remark. Unless noted, calls follow the shape of the dose curve; as a rule, active = well fitted inhibition curve with a large enough effect; inconclusive = small, poorly fitted or top-dose-only effect; inactive = no such curve, though single readings can be large or run the other way.

Results for O=C(O)c1cc(-c2ccco2)nc2ccc(Br)cc12 ?
CtBP-E1A inh: -6.8; HP1b binding inh: 56.2µM*!; G9a inh: 3.55µM*; BAZ2B inh: 11.4%; JMJD2A Tudor: 12.6µM*!; Six1-Eya2 inh: inconclusive

Results for CCOc1ccc(N/N=C(/C#N)C(N)=O)cc1 ?
CtBP-E1A inh: -10.9; HP1b binding inh: 16.2%; G9a inh: inconclusive; BAZ2B inh: -13.8%; JMJD2A Tudor: -30.2%; Six1-Eya2 inh: -13.9

How did COc1ccccc1NC(=O)C(C)OC(=O)C(C)SCC(=O)Nc1ccc(C)cc1 (stereo not drawn) do in these assays?
CtBP-E1A inh: 8.2; HP1b binding inh: 24.7%; G9a inh: 35.5µM*; BAZ2B inh: 11.0%; JMJD2A Tudor: -9.7%; Six1-Eya2 inh: -5.7

What do the screens show for `Cc1ccc(C(=O)Nc2nnc(S(=O)(=O)N3CCN(c4ccc(F)cc4)CC3)s2)cc1`?
CtBP-E1A inh: -11.3; HP1b binding inh: 22.7%; G9a inh: 17.8%; BAZ2B inh: inconclusive; JMJD2A Tudor: inconclusive; Six1-Eya2 inh: 0.9

Results for O=C(NNC(=O)c1cccc(Cl)c1)NNC(=O)c1cccc(Cl)c1 ?
CtBP-E1A inh: 0.0; HP1b binding inh: 26.0%; JMJD2A Tudor: 0.7%; Six1-Eya2 inh: 7.5

How did CCCCN1CN(S(=O)(=O)c2ccc(OC)cc2)c2nc3ccccc3nc21 do in these assays?
CtBP-E1A inh: -2.0; HP1b binding inh: 38.4%; G9a inh: 35.5µM*; BAZ2B inh: inconclusive; JMJD2A Tudor: -19.9%; Six1-Eya2 inh: 0.3

How did O=C(CSc1ccc(-c2ccco2)nn1)Nc1ccccc1F do in these assays?
CtBP-E1A inh: -4.3; HP1b binding inh: 26.8%; G9a inh: 39.8µM*; BAZ2B inh: -16.2%; JMJD2A Tudor: -4.6%; Six1-Eya2 inh: 0.4

Results for CCCn1nnnc1NCc1c(Cl)cccc1Cl ?
CtBP-E1A inh: 1.8; HP1b binding inh: 33.9%; G9a inh: -6.4%; BAZ2B inh: -2.0%; JMJD2A Tudor: -2.7%; Six1-Eya2 inh: 6.2

Results for COC(=O)c1ccc(NC(=O)Nc2ccc3c(c2)nc(C)n3C)cc1 ?
CtBP-E1A inh: 3.0; HP1b binding inh: 28.1%; G9a inh: -1.6%; BAZ2B inh: -0.4%; JMJD2A Tudor: -4.1%; Six1-Eya2 inh: -5.3

How did CC(=O)c1ccc(N2CCN(C(=O)c3ccc4[nH]c(C)c(C)c4c3)CC2)cc1 do in these assays?
CtBP-E1A inh: inconclusive; HP1b binding inh: -13.9%; JMJD2A Tudor: inconclusive; Six1-Eya2 inh: inconclusive

What do the screens show for `COc1ccc(CCN2CN(S(=O)(=O)c3ccccc3)c3nc4ccccc4nc32)cc1OC`?
CtBP-E1A inh: -5.5; HP1b binding inh: 14.6%; G9a inh: 31.6µM*; BAZ2B inh: -36.6%; JMJD2A Tudor: -2.2%; Six1-Eya2 inh: -6.6

How did C#CCOCCOCCOCCNc1nc(N2CCN(C(=O)CCCCCCCCCCNC(=O)[C@@H](CCSC)n3cc(CCO)nn3)CC2)nc(N2CCN(C(=O)CCCCCCCCCCNC(=O)[C@H](CCC(=O)O)n3cc(CCCCCN)nn3)CC2)n1 do in these assays?
HP1b binding inh: 6.6%; G9a inh: -10.9%[2.33 µM]; BAZ2B inh: -12.5%; JMJD2A Tudor: -35.9%; Six1-Eya2 inh: -10.7

Results for CCc1ccc(/C=C/C(=O)c2c(C)cc(C)[nH]c2=O)cc1 ?
CtBP-E1A inh: -0.2; HP1b binding inh: 41.6%; G9a inh: 56.2µM*; BAZ2B inh: 4.7%; JMJD2A Tudor: -3.3%; Six1-Eya2 inh: -1.0

How did Cc1ccccc1NC(=O)CS(=O)(=O)c1cccc2nsnc12 do in these assays?
HP1b binding inh: 16.9%[57 µM]; G9a inh: 16.8%[59 µM]; BAZ2B inh: -1.0%; JMJD2A Tudor: -9.4%

How did CCN1CCN(c2oc(-c3ccc(COc4ccccc4C)o3)nc2C#N)CC1 do in these assays?
HP1b binding inh: inconclusive; G9a inh: 5.1%[59 µM]; BAZ2B inh: 11.4%; JMJD2A Tudor: 50.1µM*

What do the screens show for `COc1ccc(C(=O)N2CCC3(CCN(Cc4cc(C(F)(F)F)cc(C(F)(F)F)c4)CC3)CC2)cc1`?
G9a inh: -4.6%[12.7 µM]

What do the screens show for `COc1ccc(CCCc2nnc(SCC(=O)Nc3cccc(F)c3C)o2)cc1`?
HP1b binding inh: 37.7%; G9a inh: -50.2%[59 µM]; BAZ2B inh: -4.6%; JMJD2A Tudor: inconclusive

Results for COC(=O)c1cc(NC(=O)c2cc3sccc3n2Cc2ccc(Cl)cc2)cc(C(=O)OC)c1 ?
HP1b binding inh: 18.0%; G9a inh: -28.0%[59 µM]; BAZ2B inh: -20.3%; JMJD2A Tudor: -28.8%
